Several values for one entry are separate records, joined by “and”; a condition that tells them apart may be missing. Equal values may be shown once. Records with an inconclusive call do not appear. Where a call stands in place of a potency, no number is given. Activity calls are given as the source filed them. Calls come from the whole dose curve; as a rule, active = well fitted inhibition curve with a large enough effect in the repeat runs; inconclusive = weak or mixed curves; inactive = no such curve, though single readings can be large or run the other way.
Potency is the fitted concentration of half-maximal effect.

This experiment can be described thus: qHTS assay to identify small molecule antagonists of the estrogen related receptor (ERR) signaling pathway from Tox21 library (AID 1224848). Note: nearly all actives have a fitted effect of over 50% in size. Particulars: ERR reporter cell line, luciferase antagonist mode, 18 h; series mostly up to 92.4 µM. The text has this:
U.S. Tox21 Program National Center for Advancing Translational Sciences [NCATS] NIH Chemical Genomics Center [NCGC] U.S. Environmental Protection Agency [EPA] National Institutes of Environmental Health Sciences [NIEHS] National Toxicology Program [NTP] U.S. Food and Drug Administration [FDA] Tox21 Assay Overview: Estrogen related receptors (ERRs), the first orphan nuclear receptors discovered, play an important role in the control of cellular energy metabolism. ERRs are required for high-energy production in response to the environmental challenges. ERR-alpha was also identified as an adverse marker for breast cancer progression; ERR-alpha-positive tumors have a poor prognosis. To screen and to identify environmental compounds that perturb the ERR signaling pathways could provide valuable information for potential therapeutic or preventive measures in the treatment of metabolic disease. For identifying ERR antagonists, ERR cell line (provided by NTP) has been used to screen Tox21 10K library.
Tox21 Assay Protocol Summary: The ERR cells were dispensed at 2,000 cells/5 ul/well in 1536-well white plates using a Multidrop dispenser. After the assay plates were incubated at a 37 C/5% CO2 incubator for 6 hours, 23 nL of compounds dissolved in DMSO, positive and negative controls or DMSO only was transferred to the assay plate by a pin tool. The plates were incubated at 37 C for 18 hours. 4 ul/well of One-Glo reagent was added into the assay plates using a Flying Reagent Dispenser. After 30-minute incubation at room temperature, the luminescence intensity in the plates was measured using a ViewLux plate reader.
Background: qHTS replaces the single test concentration by a dilution series.
In the case of `c1ccc2cc3c(cc2c1)-c1cccc2cccc-3c12`, the Potency result was “inactive”. For `CCC(C)c1cc(C(C)(C)C)cc(-n2nc3ccccc3n2)c1O` (stereo not given), the Potency result is “inactive”. Consider `BrC(Br)Br`, for which the Potency entry is “inactive”. As for `C=CC(=O)OCC(COC(=O)C=C)(COC(=O)C=C)COC(=O)C=C`, the Potency is 13.7 µM (active). As for `CC(C)CBr`, the Potency result was “inactive”. With `O=C(O)C1C2CCC(O2)C1C(=O)O` (stereo not given), the Potency entry is “inactive”. The same measure for `COC12CC[C@@]3(C[C@@H]1C(C)(O)C(C)(C)C)[C@H]1Cc4ccc(O)c5c4[C@@]3(CCN1CC1CC1)[C@H]2O5` (stereo not given in full): 27.1 µM (active); for `C=CC(=O)N(C)C`: “inactive”. On to `CCCCCCCCCCBr`, for which the Potency result is “inactive”.

With `CCSC(C)CC1CC(=O)C(/C(CC)=N/OC/C=C/Cl)=C(O)C1` (stereo not given), the Potency result was “inactive”. As for `N#Cc1c(-c2ccc(Cl)cc2)[nH]c(C(F)(F)F)c1Br`, the Potency was 0.344 µM (active). On to `CC1(c2ccc(Oc3ccccc3)cc2)OC(=O)N(Nc2ccccc2)C1=O` (stereo not given), for which the Potency is 2.45 µM (active). For `O=C1c2ccccc2C(=O)C1C(=O)C(c1ccccc1)c1ccc(Cl)cc1` (stereo not given), the Potency is 9.69 µM (active). To `C[C@]12CC[C@@H]3c4ccc(OC(=O)N(CCCl)CCCl)cc4CC[C@H]3[C@@H]1CC[C@@H]2O` belongs “inactive”; to `Oc1ccc(C(c2ccc(O)cc2)(C(F)(F)F)C(F)(F)F)cc1`, 54.2 µM (active) and 61.1 µM (active); to `CC(C)(C)c1ccc(CSc2cnn(C(C)(C)C)c(=O)c2Cl)cc1`, 0.0054 µM (active). Turning to `Cc1ccc(CCl)cc1`, the Potency entry is “inactive”. In the case of `C[C@]12Cc3nonc3C[C@@H]1CC[C@@H]1[C@@H]2CC[C@@]2(C)[C@H]1CC[C@]2(C)O`, the Potency was 13.3 µM (active). As to `CCCCN(CCCC)C(=S)[S-].CCCCN(CCCC)C(=S)[S-].[Zn+2]`, the Potency was 12.2 µM (active). For the compound `c1ccc(Nc2ccc3ccccc3c2)cc1`, the Potency result is “inactive”. Turning to `CCC[CH2][Sn]([CH2]CCC)([CH2]CCC)[O]C(=O)c1ccccc1`, the Potency is 0.486 µM (active). On to `C=CCC1=C(C)C(OC(=O)C2C(C=C(C)C)C2(C)C)CC1=O` (stereo not given), for which the Potency was 20.5 µM (active). As for `Cl/C=C\CCl`, the Potency entry is “inactive”. Turning to `O=C(CCl)Nc1ccccc1`, the Potency was 19.3 µM (active). In the case of `CC(C)C(=O)Cl`, the Potency entry was “inactive”. The same measure for `Oc1c(Cl)c(Cl)cc(Cl)c1Cl`: 37.5 µM (active). For `Cc1cc(C)cc(OP(=O)(Oc2cc(C)cc(C)c2)Oc2cc(C)cc(C)c2)c1`, the Potency result is “inactive”. Turning to `COC[C@H](C)N(C(=O)CCl)c1c(C)csc1C`, the Potency entry was “inactive”. Turning to `N#CSCSC#N`, the Potency is 27.9 µM (active) and 60.5 µM (active). On to `CC[C@H](C)[C@H]1O[C@]2(C=C[C@@H]1C)C[C@@H]1C[C@@H](C/C=C(\C)[C@@H](O[C@H]3C[C@H](OC)[C@@H](O[C@H]4C[C@H](OC)[C@@H](O)[C@H](C)O4)[C@H](C)O3)[C@@H](C)/C=C/C=C3\CO[C@@H]4[C@H](O)C(C)=C[C@@H](C(=O)O1)[C@]34O)O2`, for which the Potency is 7.2 µM (active). Consider `Nc1ccc(Cl)cc1C(=O)c1ccccc1`, for which the Potency result was “inactive”.

Take `CC(=O)C(Cl)(Cl)Cl`: the Potency was 5.9 µM (active). For the compound `C=COCCCl`, the Potency entry was “inactive”. With `CCOc1cc(C(C)(C)C)ccc1C1COC(c2c(F)cccc2F)=N1` (stereo not given), the Potency is 37.1 µM (active). As to `O=C(Nc1ccc2[nH]ccc2c1)c1cc2cc(F)ccc2n1Cc1cccc(F)c1`, the Potency is 6.11 µM (active). As for `CCC(C)(C)C(=O)OC1=C(c2ccc(Cl)cc2Cl)C(=O)OC12CCCCC2`, the Potency entry was “inactive”. `O=C(CCl)C(Cl)Cl`: the Potency was 43.7 µM (active). Take `COc1cccc(C(=O)CCN[C@@H](C)[C@H](O)c2ccccc2)c1`: the Potency entry is “inactive”. Turning to `Clc1ccc(C(c2ccccc2Cl)C(Cl)(Cl)Cl)cc1` (stereo not given), the Potency is 61.5 µM (active) and 40.2 µM (active).

For `ClC1=C(Cl)[C@]2(Cl)[C@@H]3[C@@H](Cl)[C@H](Cl)C[C@@H]3[C@@]1(Cl)C2(Cl)Cl`, the Potency result is “inactive”.
